Screens (PubChem BioAssay)
Compounds with a hit are over-represented: about 19% of the library has one in this group of screens.
CHX counter: Cycloheximide Counterscreen for Small Molecule Inhibitors of Shiga Toxin; AID 2314, 2010; max response, %; cell reporter, cycloheximide protein synthesis inhibition counterscreen; 300,000 compounds, 12% hits; in the data active = max response mostly above about 13%, no sharp cut-off; inactive = mostly below about 14%; also: read at 38.3 µM for the half of the compounds with a filed dose
Pf growth 96h: Primary qHTS for delayed death inhibitors of the malarial parasite plastid, 96 hour incubation; 320,000 compounds, 6.9% hits; AID 504834, 2011; P. falciparum luciferase reporter growth, 96 h; Potency, µM (titrated, usually from 28.7 µM), actives largely listed as inhibitors
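Readout is luminescence from an integrated firefly luciferase in P. falciparum. Red cells, 2% hematocrit and 0.05% parasitemia final, were cultured with compound through two parasite generations (96 hours) at 37 C, 5% CO2.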
Shiga toxin inh: A qHTS for Small Molecule Inhibitors of Shiga Toxin | Vero cells, Shiga toxin protein synthesis inhibition reporter | 290,000 compounds, 9.2% hits | inhibition, % at 38.7 µM | AID 2315, 2010; in the data active = inhibition mostly above about 28%, no sharp cut-off; inactive = mostly below about 43%
Pf growth 48h: Primary qHTS for delayed death inhibitors of the malarial parasite plastid, 48 hour incubation; P. falciparum luciferase growth in erythrocytes, 48 h; Potency, µM (doses to about 28.7 µM), usual class: inhibitors; 310,000 compounds, 5.9% hits; AID 504832, 2011
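A one-generation exposure of luciferase-tagged malaria parasites in RPMI 1640/Albumax erythrocyte culture, 37 C and 5% CO2. Inhibition is inferred from decreased luminescence after adding detection reagent.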
Lassa entry inh: qHTS for Inhibitors of binding or entry into cells for Lassa Virus. Lassa virus pseudotype entry inhibition, cell reporter. Potency, µM (top dose mostly 37.9 µM), actives largely listed as inhibitors. 300,000 compounds, 1.2% hits. AID 540256, 2011; calls by dose curve; tested in HEK293 cells; also: nearly all actives have a fitted effect of over 50% in size
MARV entry inh: qHTS for inhibitors of binding or entry into cells for Marburg Virus; 300,000 compounds, 1.8% hits; AID 540276, 2011; Marburg virus pseudotyped entry inhibition, cell reporter; Potency, µM (titrated, usually from 37.8 µM), usual class: inhibitors; calls by dose curve; tested in HEK293 cells
A number is an active result; . = inactive; ? = inconclusive; / = no result shown. Unless noted, calls follow the shape of the dose curve; as a rule, active = well fitted inhibition curve with a large enough effect; inconclusive = small, poorly fitted or top-dose-only effect, or another doubt; inactive = no such curve, though single readings can be large or run the other way.

SMILES	CHX counter	Pf growth 96h	Shiga toxin inh	Pf growth 48h	Lassa entry inh	MARV entry inh
Cn1c(SCC(=O)c2ccc3c(c2)Cc2ccccc2-3)nnc1-c1cccc(N)c1	20	?	.	?	.	.
Cn1c(/C=C/c2ccc(Br)cc2)c([N+](=O)[O-])c(=O)n(C)c1=O	.	.	.	9.3µM	?	?
Oc1ccccc1Cn1c(-c2ccccc2O)nc2ccccc21	.	/	.	?	.	.
O=C1c2ccccc2C(=O)C1c1ccc(Br)cc1	19	15µM	88	?	.	?
COc1cccc(CNC(=O)c2cc(C)nc3ccccc23)c1	.	.	.	.	.	.
COc1cc(SC)ccc1C(=O)Nc1cc(C)c(OCC(=O)N2CCOCC2)c(C)c1	.	?	.	.	?	?
NC(=S)N/N=C/c1ccccc1OCc1cccc(Cl)c1	.	9.3µM	.	13µM	.	?
O=C(CSc1nnc(-c2ccc(Cl)s2)o1)N1CCc2ccccc21	.	/	.	.	/	.
COc1cc(C2C(C#N)=C(N)OC3=C2C(=O)CCC3)cc(OC)c1OC(=O)N1CCOCC1 (stereo unspecified)	.	4.65µM	.	.	.	.
c1ccc2c(c1)oc1c(NCCN3CCOCC3)ncnc12	.	?	.	.	.	.
Cn1c(=O)n(C)c2cc(N3CCOCC3)c(NC(=O)c3ccc(F)cc3)cc21	.	9.28µM	.	?	.	.
Oc1cccc(/C=N/N(Cc2ccccc2)c2ccccc2)c1	.	?	.	6.6µM	?	.
Cc1cc(NC(=O)COC(=O)C2CC(=O)N(c3ccccc3Cl)C2)no1 (stereo unspecified)	.	?	.	.	?	.
COc1ccccc1N1CCN(/N=C/C(Cl)=C/c2ccccc2)CC1	33	.	81	.	?	?
Cc1ccc(NC(=O)Cn2cc(C(=O)C3CC3)c3ccccc32)c(C)c1	33	.	36	.	.	.
Oc1ccccc1-c1cc(C(F)(F)C(F)F)nc(-c2ccccc2)n1	.	.	.	.	?	.
N/C(=N\OC(=O)c1ccc(F)cc1)c1ccc(Br)cc1	33	?	70	.	.	?
O=C(CN1CCC(NC(=O)Nc2ccccc2)CC1)Nc1ccccc1F	.	?	.	.	.	.
O=C1[C@H]2[C@@H](c3ccc(F)cc3)N3C(=O)N(c4cccc(Cl)c4)C(=O)[C@@]3(Cc3ccc(Cl)cc3)[C@H]2C(=O)N1C1CCCCC1	.	5.2µM	.	4.7µM	/	/
CCCNC(=O)COC(=O)/C=C/c1ccc2c(c1)OCO2	.	.	.	.	.	.
NS(=O)(=O)c1ccc(NC(=O)COC(=O)c2ccc(Cl)cc2[N+](=O)[O-])cc1	.	.	.	.	/	/
CC(C)(C)c1ccc(C(=O)Nc2sc3c(c2C(=O)O)CCC3)cc1	.	.	.	.	?	3.2µM
CC1C(Br)C(=O)NC(=O)N1Cc1ccccc1 (stereo unspecified)	.	.	.	.	.	.
Cc1nnc(NC(=O)c2cccc(S(=O)(=O)N3CCOCC3)c2)s1	.	/	.	.	.	.
Cc1ccc(N)cc1CN1CCCC1=O	.	?	.	.	.	?
SMILES	CHX counter	Pf growth 96h	Shiga toxin inh	Pf growth 48h	Lassa entry inh	MARV entry inh
Nc1c[n+](N2CCOCC2)no1	/	/	/	/	/	.
CCN(CC)S(=O)(=O)c1ccc(C(=O)NCCSc2c[nH]c3ccccc23)cc1	.	?	.	.	25.9µM	.
COc1ccc(S(=O)(=O)n2ccc(C(C)Oc3ccc(-c4ccccc4)c(F)c3)n2)cc1 (stereo unspecified)	.	17µM	.	13µM	?	?
NS(=O)(=O)c1ccc(N=Nc2c(=O)[nH]n3c(=O)c4c([nH]c23)CCCC4)cc1	.	2.33µM	.	?	.	.
COc1ccc(OC)c(/C=N/NC(=O)c2cc[n+](CC(=O)c3ccccc3)cc2)c1	.	.	.	/	.	.
CCCNC(=O)Cc1c(C)n(C(=O)c2ccc(Cl)cc2)c2ccc(OC)cc12	.	.	.	?	?	?
Cc1ccc(NC(CC(=O)c2ccccc2)c2ccc(F)cc2)cc1 (stereo unspecified)	50	.	69	.	.	.
C=CCOc1c(Br)cc(CNc2ccc(NC(=O)C(C)C)cc2)cc1OCC	.	13.1µM	.	.	.	.
CC(=O)c1ccc(-c2ccc([C@H]3[C@@H]4C=CCC[C@@]4(C)C(=O)N3Cc3ccccc3)c(F)c2)cc1	.	?	.	12µM	/	/
C[C@@]12CC(=O)NC1N(C(=O)c1cccc(C(F)(F)F)c1)C(c1ccccc1OC(=O)c1cccc(C(F)(F)F)c1)C2 (stereo partly specified)	.	9.28µM	.	/	?	?
O=C(NC(=S)Nc1cccnc1Cl)c1ccc(F)cc1	48.5	.	83.4	.	/	.
O=C(Nc1ccc2[nH]ncc2c1)c1ccccc1Cl	16	?	.	.	?	?
Cc1ccccc1Nc1nnc(SCC(=O)NC(=O)Nc2ccc3c(c2)OCCO3)s1	62	.	50	.	.	.
Cc1ccc(N2CC(C(=O)N3CCC(c4nc5ccccc5[nH]4)CC3)CC2=O)cc1C (stereo unspecified)	/	10.4µM	/	?	.	.
NC(=O)C1CCCNC1 (stereo unspecified)	.	.	.	.	/	/
CN1CC(=O)NC1=NC(=O)c1ccc(Cl)c(S(=O)(=O)N2CCCCCC2)c1	.	8.28µM	.	?	.	.
COCCN1C=C(C(=O)OC)C(c2ccc(Cl)cc2)C(C(=O)OC)=C1	.	.	.	10µM	.	?
CCOC(=O)C1(Cc2ccccc2C)CCCN(S(=O)(=O)c2cccnc2)C1 (stereo unspecified)	.	10.4µM	.	9.28µM	.	?
O=C(c1ccccc1Cc1ccccc1)N1CCN(S(=O)(=O)c2ccccc2Br)CC1	/	7.4µM	/	12µM	.	13µM
Cc1nnc(SCC(=O)Nc2nnc(SCc3cccc(Br)c3)s2)s1	.	7.4µM	.	.	.	.
O=C1OC(c2ccc(O)cc2)(c2ccc(O)cc2)c2ccccc21	.	.	.	.	?	?
O=C(N/N=C/c1ccc(N2CCOCC2)cc1)c1ccncc1	/	.	/	.	.	?
CCOCCn1c(COc2ccccc2)nc2ccccc21	.	/	.	.	.	.
COc1ccc(CC(=O)Nc2cccc(S(=O)(=O)N3CCCCCC3)c2)cc1OC	.	?	.	?	4.47µM	?
CCCn1c(/C=C/c2cc[n+](C)cc2)nc2ccccc21	.	13.1µM	.	?	.	.
O=C(C[n+]1cn(C(F)F)c2ccccc21)c1ccc(Br)cc1	28	.	62	.	.	.
COC(=O)c1cncn1C(C)c1ccccc1 (stereo unspecified)	.	2.1µM	.	?	.	.
